# From PubChem BioAssay
# Shown are actives, neighbours in structure and some others; about 3% of the full set was active somewhere.
# aSyn UTR inh: 5' untranslated region of α-synuclein, MLPCN primary screen; inhibition, % (tested at 7.5 µM); 300,000 tested, 0.82% active; alpha-synuclein 5'UTR reporter, inhibitor activity; in the data active = inhibition above about 60%; inconclusive = no clear call, values can overlap the other calls;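 also: H4 neuroglioblastoma cells stably carrying SNCA 5'UTR luciferase fusion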
# SKKanGAS inh: SKKanGAS growth inhibition; S. pyogenes SKKanGAS, kanamycin growth, BacTiter-Glo, 6 h; inhibition, % at 7.5 µM; 300,000 tested, 1.3% active;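 active = mean replicate score, as percent of positive control median, at least 50; inconclusive = mean below 50 but one replicate at or above 50; inactive = mean and every replicate below 50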;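 also: strain carries kanamycin resistance gene driven by streptokinase promoter and grows in 40 µg/ml kanamycin; loss of luminescence reflects streptokinase promoter inhibition or plain growth inhibition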
# IEC-6 cytotox: counter-screen for KLF5 inhibitors: cytotoxicity in IEC-6 cells; IEC-6 cytotoxicity, luminescence viability; 290,000 tested, 0.78% active; AID 1825; inhibition, % at 5 µM; in the data active = inhibition above about 22%
# KLF5 inh: kruppel-like factor 5 inhibition | 290,000 tested, 0.23% active | DLD-1 KLF5 promoter-luciferase reporter, luminescence | inhibition, % at 5 µM;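 active = inhibition above a per-plate limit of that plate's mean compound inhibition plus 3 SD, cut at about 60% in these data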;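 also: higher means less KLF5 promoter-driven luciferase light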
# CSC inhib: cancer stem cell inhibition. inhibition, % at 7.5 µM. AID 2717. 300,000 tested, 1.1% active. cancer stem cell-like cells viability, luminescence; in the data active = inhibition above about 75%; inconclusive = no clear call, values can overlap the other calls; tested in HMLE shEcad cells
# Hits are given with their value; . = inactive; ? = inconclusive; / = no result shown.
SMILES,aSyn UTR inh,SKKanGAS inh,IEC-6 cytotox,KLF5 inh,CSC inhib
CCC(=O)Nc1nc2ccccc2n1Cc1ccccc1,.,.,.,.,.
Cc1ccc(F)c([C@H]2[C@H]3C=CC[C@@H](C)[C@@H]3C(=O)N2Cc2ccccc2)c1,.,.,/,/,.
Cc1cccnc1Nc1nc(-c2ccccc2)cs1,.,.,.,.,.
CC1COC(Cn2c3ccccc3c3ccccc32)O1 (stereo not given),.,.,.,.,.
O=C(NCc1ccccc1Cl)C1=CC=CN2CCS(=O)(=O)N=C12,/,/,/,/,.
N#Cc1cnn2c1nc(N1CCCCC1)c1ccccc12,64,.,.,.,.
CCCn1c(SCC(=O)NC2CCCC2)nnc1-c1cccnc1,.,.,.,.,.
Cc1ccc(NC(=O)C(=Cc2ccc(C(=O)O)cc2)C(=O)Nc2ccc(C)cc2C)c(C)c1,.,.,.,.,159
O=C1Nc2c(c(=O)[nH]c(=O)n2-c2ccc(F)cc2)C1(NS(=O)(=O)c1ccccc1)C(F)(F)F (stereo not given),.,.,.,.,.
N#Cc1ncc(-c2ccc3c(c2)OCCOCCOCCOCCO3)nc1C#N,.,.,.,.,.
CCc1nnc(NC(=O)Cc2cc(OC)c(OC)c(OC)c2)s1,.,.,.,.,.
Cc1occc1C(=O)Nc1ccc(OCc2ccccc2)cc1,.,.,.,.,90
CC(=O)Nc1nc2ccccc2n1Cc1ccc(Cl)cc1,?,64,.,.,.
Cc1ccccc1CNc1ccc(C(CC(N)=O)NC(=O)c2ccc(Br)cc2)cc1[N+](=O)[O-] (stereo not given),.,.,/,/,111
NC(=O)c1ccccc1NC(=O)c1ccccc1Cl,.,.,.,.,.
CN1/C(=C/C(=O)c2nc(S(C)(=O)=O)ncc2Cl)C(C)(C)c2ccccc21,?,.,.,.,111
CCCCNc1c(-c2ccc(SC3CCCCC3)c(OC)c2)nc2ccc(C)cn12,/,/,/,/,101
Cc1[nH]n(-c2ccccc2)c(=O)c1/C=N/Nc1nncc(-c2ccccc2)n1,91,.,.,.,110
CCNC(=O)C12CCC(C)(C(=O)O1)C2(C)C (stereo not given),.,.,.,.,.
N[C@@H](C(=O)N[C@@H]1C(=O)N2C(C(=O)O)=C(Cl)CS[C@H]12)c1ccccc1,.,105,.,.,.
O=C(NC(c1ccccc1)c1cc(Cl)c2cccnc2c1O)c1cccnc1 (stereo not given),100,94,.,.,102
c1cncc(Nc2c3ccccc3nc3ccccc23)c1,.,.,.,.,.
Cc1ccc(-n2[nH]c(C)c(/C=N/NC(=O)c3ccc(O)cc3O)c2=O)cc1,.,102,.,.,.
Cc1c(CCO)c(=O)[nH]n1S(=O)(=O)c1ccc(F)cc1,.,.,.,.,.
COc1cc(C(=O)NC(=S)NNC(=O)c2cnccn2)cc(OC)c1OC,79,.,.,.,.
SMILES,aSyn UTR inh,SKKanGAS inh,IEC-6 cytotox,KLF5 inh,CSC inhib
CN(C)CCN(C(=O)C1=COCCO1)c1nc2ccc(F)cc2s1,.,.,.,.,.
COc1cc(C(=O)NNC2=NC(C)(C)Cc3cc(C)c(C)cc32)cc(OC)c1OC,.,.,.,.,.
CC(C)C(C(=O)Nc1nccs1)c1ccc(Cl)cc1 (stereo not given),?,60,.,.,.
OC(CNCc1cccnc1)COc1ccc2ccccc2c1 (stereo not given),.,.,.,.,.
Cc1cc(C)c(S(=O)(=O)N2CCOC2CNC(=O)C(=O)NCCN2CCOCC2)c(C)c1 (stereo not given),.,.,.,.,.
CC(C)(C)c1cc(NCc2ccccn2)n2ncc(-c3ccc(Cl)cc3)c2n1,.,85,.,.,.
Cc1ccc(C)c(C(=O)Cn2ncc(Cl)c(Cl)c2=O)c1,.,.,.,.,.
Cc1cnc(CNC(=O)C2CCC(=O)N(CCc3ccc(Cl)cc3)C2)cn1 (stereo not given),.,.,.,.,/
COc1cccc(-c2nnc(NC(=O)c3ccc4ncsc4c3)o2)c1,.,69.4,.,.,.
Cc1[nH]n(-c2ccccc2)c(=O)c1C=Nc1cccc2cccnc12,.,.,23,.,.
COc1cccc(/C=C/C(=O)c2ccc(NS(=O)(=O)c3ccc(C)cc3)cc2)c1,.,.,.,.,81
COc1cccc(/C=N/NC(=O)c2cc3c(OC)cccc3[nH]2)c1O,86,.,.,.,/
CCn1c(O)c(N=Nc2ccc3ccccc3n2)c2ccccc21,.,.,.,.,.
CC[C@H](C)[C@H]1O[C@]2(CC[C@@H]1C)C[C@@H]1C[C@@H](CC=C(C)[C@@H](O[C@H]3C[C@H](OC)[C@@H](O[C@H]4C[C@H](OC)[C@@H](O)[C@H](C)O4)[C@H](C)O3)[C@@H](C)C=CC=C3CO[C@@H]4[C@H](O)C(C)=C[C@@H](C(=O)O1)[C@]34O)O2,/,/,/,/,103
COc1cccc(CN(C)Cc2cc(=O)oc3cc(O)c(Cl)cc23)c1,.,.,.,.,.
